Where “and” joins values, the source holds several entries; their conditions need not be identical. Equal entries are not always repeated. Calls of active or inactive are those of the source. Cut-off read from the data, not from the text of the source: active = parasite load remaining mostly below about 12% (no sharp cut-off); inactive = mostly above about 10%. Numbered stars: 1 amine (or outer) side, 2 acyl side, 3 side chain; on linkers, the order of the positions; unused ones are H or OH. Bridge positions count the residues as written; N and C are the ends. Square brackets hold non-standard residues; d marks the D form. Side chains are listed from the residue outwards. Peptide text beside a SMILES is read from it. * marks the point of attachment. ξ: configuration not given here. ΔAla(E,3-NHCONH2) = NC(=O)N/C=C(/N)C(=O)O; X1 = NC1=NCCC(C(N[*:1])C(=O)[*:2])N1; Heptanoyl(6-Me) = CC(C)CCCCC(=O)*; X2 = CCC(C)C(N)C1=NC(C(=O)*)CS1; ξβ3hOrn = NCCCC(N)CC(=O)*; Orn = NCCC[CH](N)C(=O)O; Dab = NCC[CH](N)C(=O)O; Dap = NC[CH](N)C(=O)O
assay: P. berghei load reduction in hepatocytes – cell-based, HepG2, luciferase luminescence, HepG2 viability, primary screen (AID 624349);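 note: 100% = mean of DMSO negative control wells on the same plate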; details: P. berghei liver stage in HepG2, luciferase luminescence, concentration not given here; parasite load remaining: stronger effect = lower value; viability: measured here: HepG2 viability without parasites

Row | SMILES | viability | parasite load remaining
1 | CC1C/C=C/C=C/C=C/C=C/C(O[C@@H]2O[C@H](C)[C@@H](O)[C@H](N)[C@@H]2O)CC2OC(O)(CC(O)CC3OC3/C=C/C(=O)O1)CC(O)C2C(=O)O (some centres undefined) | 102% | 78.2% (inactive)
2 | C[C@]12CCC(=O)C=C1C=CC1C2CC[C@@]2(C)C1CC[C@@]21CCC(=O)O1 (some centres undefined) | 91.3% and 97% | 99.9% (inactive) and 38.4% (inactive)
3 | CC(C)c1c(C(=O)c2ccccc2)c(-c2ccccc2)c(-c2ccc(F)cc2)n1CC[C@@H](O)C[C@@H](O)CC(=O)O | 88% and 103% | 174% (inactive) and 44.6% (inactive)
4 | CC(CCC(=O)O)[C@H]1CCC2C3C(=O)C[C@@H]4CC(=O)CC[C@]4(C)C3CC(=O)[C@@]21C (some centres undefined) | 81.3% | 50.2% (inactive)
5 | CC(=O)Nc1cc2ccccc2oc1=O | 77.8% | 90.5% (inactive)
6 | CCCCCCCCCCC[C@@H](C[C@H]1OC(=O)[C@H]1CCCCCC)OC(=O)[C@@H](CC(C)C)NC=O | 86.3% and 114% | 118% (inactive) and 62.8% (inactive)
7 | CC(=O)OCC(=O)[C@@]12OC(C)(C)O[C@@H]1CC1C3C[C@H](F)C4=CC(=O)C=C[C@]4(C)[C@@]3(F)[C@@H](O)C[C@@]12C (some centres undefined) | 77.1% and 96.2% | 117% (inactive) and 83.7% (inactive)
8 | CC[C@@H]1OC(=O)C[C@@H](O)[C@H](C)[C@@H](O[C@@H]2O[C@H](C)[C@@H](O)[C@H](N(C)C)[C@H]2O)[C@@H](CCN2C[C@H](C)C[C@H](C)C2)C[C@@H](C)C(=O)/C=C/C(C)=C\[C@@H]1CO[C@@H]1O[C@H](C)[C@@H](O)[C@@H](OC)[C@H]1OC | 108% | 64.4% (inactive)
9 | O=C(OC[C@H]1O[C@H](OC(=O)c2cc(O)c(O)c(OC(=O)c3cc(O)c(O)c(O)c3)c2)[C@H](OC(=O)c2cc(O)c(O)c(OC(=O)c3cc(O)c(O)c(O)c3)c2)[C@@H](OC(=O)c2cc(O)c(O)c(OC(=O)c3cc(O)c(O)c(O)c3)c2)[C@@H]1OC(=O)c1cc(O)c(O)c(OC(=O)c2cc(O)c(O)c(O)c2)c1)c1cc(O)c(O)c(OC(=O)c2cc(O)c(O)c(O)c2)c1 | 119% and 101% | 58.2% (inactive) and 73.8% (inactive)
10 | CC(C)C1CCC(C(=O)N[C@@H](Cc2ccccc2)C(=O)O)CC1 (some centres undefined) | 105% and 113% | 74.2% (inactive) and 53.3% (inactive)
11 | CCC(C)C(=O)O[C@H]1C[C@H](O)C=C2C=C[C@H](C)[C@H](CC[C@@H](O)C[C@@H](O)CC(=O)O)C21 (some centres undefined) | 84.1% and 191% | 152% (inactive) and 58.6% (inactive)
12 | CCC(C)C1NC(=O)C(CCN)NC(=O)C(NC(=O)C(CCN)NC(=O)C(NC(=O)C(CCN)NC(=O)CCCCC(C)C)C(C)O)CCNC(=O)C(C(C)O)NC(=O)C(CCN)NC(=O)C(CCN)NC(=O)C(C(C)CC)NC1=O (centres undefined) ({Heptanoyl(6-Me)}-[Dab]T[Dab][Dab][Dab]II[Dab][Dab]T; lactam 4-C; configuration not given here) | 98.1% | 49.5% (inactive)
13 | CC1=C(C(=O)O)N2C(=O)[C@@H](NC(=O)[C@H](N)C3=CCC=CC3)C2SC1 (some centres undefined) | 77.3% and 102% | 74.8% (inactive) and 68.7% (inactive)
14 | OC[C@@H](O)C(O[C@@H]1O[C@H](CO)[C@H](O)[C@H](O)[C@H]1O)[C@H](O)[C@@H](O)CO (some centres undefined) | 99.9% | 63.4% (inactive)
15 | NCCCC(N)CC(=O)NCC1NC(=O)C(CO)NC(=O)C(N)CNC(=O)C(C2CCN=C(N)N2)NC(=O)/C(=C\NC(N)=O)NC1=O (stereo not drawn) (H-[Dap]S[Dap](ξβ3hOrn)[ΔAla(E,3-NHCONH2)][X1]; lactam 1-C; configuration not given here) | 74.9% and 94.9% | 84% (inactive) and 54.2% (inactive)
16 | COCC1=C(C(=O)OC(C)OC(=O)OC(C)C)N2C(=O)[C@@H](NC(=O)/C(=N/OC)c3csc(N)n3)[C@H]2SC1 (some centres undefined) | 194% | 42.3% (inactive)

Row | SMILES | viability | parasite load remaining
17 | C#C[C@]1(OC(C)=O)CCC2C3CCC4=C/C(=N/O)CCC4C3CC[C@@]21CC (some centres undefined) | 100% | 66.7% (inactive)
18 | CCC(C)C(N)C1=NC(C(=O)NC(CC(C)C)C(=O)NC(CCC(=O)O)C(=O)NC(C(=O)NCCCCC2NC(=O)C(CC(N)=O)NC(=O)C(CC(=O)O)NC(=O)C(Cc3cnc[nH]3)NC(=O)C(Cc3ccccc3)NC(=O)C(C(C)CC)NC(=O)C(CCCN)NC2=O)C(C)CC)CS1 (stereo not drawn) (cyclo(DNK([Ile-Glu-Leu-X2])[Orn]IFH); configuration not given here) | 71.2% and 97.2% | 93.7% (inactive) and 69.5% (inactive)
19 | C[N+](C)(C)CCOP(=O)([O-])OP(=O)(O)OC[C@H]1OC(n2ccc(N)nc2=O)[C@H](O)[C@@H]1O (some centres undefined) | 92.4% and 97.3% | 169% (inactive) and 55.3% (inactive)
20 | CCN[C@@H]1C[C@H](N)[C@@H](O[C@H]2OC(CN)=CC[C@H]2N)[C@H](O)[C@H]1OC1OC[C@](C)(O)[C@H](NC)[C@H]1O (some centres undefined) | 99.2% | 81% (inactive)
21 | C[C@]12C=CC(=O)C=C1CCC1C2[C@@H](O)C[C@@]2(C)C1CC[C@]2(O)C(=O)COC(=O)CCC(=O)O (some centres undefined) | 98% | 61.5% (inactive)
22 | O=C(N[C@@H](CO)[C@H](O)c1ccc([N+](=O)[O-])cc1)C(Cl)Cl | 77.9% and 95.2% | 85.6% (inactive) and 68.5% (inactive)
23 | N[C@H](Cc1cc(I)c(Oc2ccc(O)c(I)c2)c(I)c1)C(=O)O | 99.9% | 45.9% (inactive)
24 | NC(Cc1c[nH]c2ccccc12)C(=O)O (centres undefined) | 72.8% and 89.5% | 149% (inactive) and 37.9% (inactive)
25 | O=C(O)C1=C(CSc2nnnn2CS(=O)(=O)O)CS[C@@H]2C(NC(=O)[C@H](O)c3ccccc3)C(=O)N12 (some centres undefined) | 103% | 57.8% (inactive)
26 | O=C1O[C@H](C(O)CO)C(O)=C1O (some centres undefined) | 69.6% and 79.3% | 82.7% (inactive) and 21.4% (inactive)
27 | CC1=C(C(=O)O)N2C(=O)[C@@H](NC(=O)C(N)c3ccc(O)cc3)[C@H]2SC1 (some centres undefined) | 75.2% and 100% | 82.3% (inactive) and 62.8% (inactive)
28 | C=C1CC[C@H](O)C/C1=C/C=C1\CCCC2(C)C1CCC2C(C)CCCC(C)C (some centres undefined) | 104% | 36.2% (inactive)
29 | CC(=O)c1cc2ccccc2oc1=O | 96.7% | 80.8% (inactive)
30 | OC[C@H]1OC([S-])[C@H](O)[C@@H](O)[C@@H]1O.[Au+] (some centres undefined) | 97.6% | 51.4% (inactive)
31 | CC(C)(O/N=C(\C(=O)N[C@@H]1C(=O)N2C(C(=O)[O-])=C(C[n+]3ccccc3)CSC12)c1csc(N)n1)C(=O)O (some centres undefined) | 101% | 57.9% (inactive)
32 | C[C@H]1O[C@@H](O[C@H]2[C@@H](O)C[C@H](O[C@H]3[C@@H](O)C[C@H](O[C@H]4CC[C@]5(C)C6CC[C@]7(C)[C@@H](C8=CC(=O)OC8)CC[C@]7(O)C6CC[C@@H]5C4)O[C@@H]3C)O[C@@H]2C)C[C@H](O)[C@@H]1O (some centres undefined) | 37.2% and 52.3% | 0.925% (inactive) and 0.995% (inactive)
